The source of these data is PubChem BioAssay (NCI).

Test systems include NCI-H23 lung; NCI-H226 lung; NCI-H322M lung; HOP-62 NSCLC; NCI-H460 lung; HOP-92 NSCLC; NCI-H522 lung; A549/ATCC NSCLC; 786-0 renal; COLO 205 colon; DU-145 prostate; K-562 leukemia; MALME-3M melanoma; MDA-MB-231 breast; RXF 393 renal; SF-268 CNS; SF-295 CNS; SF-539 CNS; UACC-257 melanoma; M14 melanoma.
Holding throughout (assay): NCI-60 one-dose screen, 48 h (100 = growth as untreated, 0 = no growth, -100 = all killed)
Conditions in all cases: 10 µM unless noted

About 83,000 compounds went through this panel and 20% of them were active in at least one assay; those are over-represented in the sample as a whole.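 Growth was measured after 48 h exposure to one concentration of compound in 96-well plates. Values under 10 count as active.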 Unmarked numbers belong to inactive results. The source made the active and inactive calls.

In the case of `Cc1nn(-c2ccccc2)c2ncn(CC(=O)N/N=C/c3ccccc3O)c(=O)c12`, the growth in the experiment with NCI-H23 lung was 40.7%; in the experiment on NCI-H226 lung, 47.6%; in the experiment with NCI-H322M lung, 39.1%; in the experiment on HOP-62 NSCLC it was 27.4%; in the experiment with NCI-H460 lung it was 17.7%; in the experiment with HOP-92 NSCLC, 55.8%. The growth was 21% in the experiment with NCI-H522 lung; 38.9% in the experiment on A549/ATCC NSCLC; 37.2% with 786-0 renal; 10.3% with COLO 205 colon; 51.6% with DU-145 prostate; 26.5% with K-562 leukemia. Also, the growth with MALME-3M melanoma was 55.9%; with MDA-MB-231 breast it was 35.9%; in the experiment on RXF 393 renal, 42.2%; in the experiment with SF-268 CNS, 38.9%; in the experiment with SF-295 CNS it was 24.9%; with SF-539 CNS, 46.7%. Besides, the growth is 54.9% in the experiment on UACC-257 melanoma and 45.2% in the experiment on M14 melanoma.
For the molecule `COc1ccc(C(=O)c2c(N)c(C#N)cn2-c2ccc([N+](=O)[O-])cc2)cc1`, the growth in the experiment on NCI-H23 lung was 103%; in the experiment on NCI-H226 lung it was 102%; in the experiment on NCI-H322M lung, 100%; in the experiment on HOP-62 NSCLC it was 83.4%; in the experiment with NCI-H460 lung, 108%; in the experiment on HOP-92 NSCLC, 102%. Further, the growth with NCI-H522 lung was 85.1%; in the experiment with A549/ATCC NSCLC, 103%; with 786-0 renal, 109%; with COLO 205 colon, 105%; with DU-145 prostate, 109%; in the experiment on K-562 leukemia, 104%. The growth is 102% in the experiment with MALME-3M melanoma; 99% with MDA-MB-231 breast; 94.2% in the experiment with RXF 393 renal; 99.6% with SF-268 CNS; 91.9% in the experiment with SF-295 CNS; 95.7% in the experiment on SF-539 CNS. In addition, the growth in the experiment on UACC-257 melanoma is 111%; in the experiment on M14 melanoma it was 113%.
`CCN1C(=O)N(CC)C2NNC(Sc3c(C(=O)O)c4ccccc4n(CCC(C)C)c3=O)=NC21` (stereo not given): the growth in the experiment on NCI-H23 lung is 10.7%; in the experiment with NCI-H226 lung, 30.4%; with NCI-H322M lung, 52.9%; in the experiment on HOP-62 NSCLC, 27.3%; with NCI-H460 lung, -7.83% (active); in the experiment with HOP-92 NSCLC, 49.4%. The growth in the experiment with NCI-H522 lung is -21.7% (active); in the experiment on A549/ATCC NSCLC, 12.4%; with 786-0 renal it was 16%; in the experiment on COLO 205 colon, -20.8% (active); with DU-145 prostate, 17.7%; in the experiment on K-562 leukemia, 6.37% (active). In addition, the growth in the experiment on MALME-3M melanoma was 46.5%; with MDA-MB-231 breast, 10.9%; with RXF 393 renal it was -1.23% (active); with SF-268 CNS, 49.3%; in the experiment on SF-295 CNS it was -16.5% (active); in the experiment with SF-539 CNS, -53.4% (active). The growth in the experiment with UACC-257 melanoma is 40%; in the experiment on M14 melanoma, 12.1%.
On to `COc1ccc(/C=C/C(=O)c2ccc(OC)c(S(N)(=O)=O)c2)c(C(F)(F)F)c1`, for which the growth was -78.3% (active) in the experiment on NCI-H23 lung; -40.9% (active) with NCI-H226 lung; -2.93% (active) with NCI-H322M lung; -5.21% (active) with HOP-62 NSCLC; 4.78% (active) with NCI-H460 lung; 6.4% (active) in the experiment with HOP-92 NSCLC. Further, the growth was 9.43% (active) in the experiment with NCI-H522 lung; 10.6% with A549/ATCC NSCLC; -82% (active) in the experiment on 786-0 renal; 4.9% (active) in the experiment on COLO 205 colon; 16.4% with DU-145 prostate; 7% (active) with K-562 leukemia. Moreover, the growth with MALME-3M melanoma was 17.8%; in the experiment with MDA-MB-231 breast, 5.46% (active); in the experiment with RXF 393 renal it was 16.4%; with SF-268 CNS, 15.5%; in the experiment with SF-295 CNS it was 37.5%; with SF-539 CNS, -84.9% (active). Besides, the growth was 62.3% in the experiment on UACC-257 melanoma and -48.5% (active) in the experiment on M14 melanoma.
As for `COc1ccc2c(c1)C(=O)N(C)C2C1c2c(cc3c(c2OC)OCO3)CCN1C` (stereo not given), the growth was 64.9% with NCI-H23 lung; 65.1% in the experiment with NCI-H226 lung; 75.9% with NCI-H322M lung; 54.5% with HOP-62 NSCLC; 20.7% in the experiment on NCI-H460 lung; 78.7% with HOP-92 NSCLC. In addition, the growth with NCI-H522 lung is 36%; with A549/ATCC NSCLC, 57.9%; in the experiment with 786-0 renal it was 65.9%; with COLO 205 colon it was 33.1%; in the experiment on DU-145 prostate it was 73.2%; with K-562 leukemia, 16.6%. Besides, the growth was 33.8% in the experiment on MALME-3M melanoma; 66.7% in the experiment with MDA-MB-231 breast; 19.8% in the experiment on RXF 393 renal; 66% in the experiment on SF-268 CNS; 26.7% in the experiment on SF-295 CNS; 45.5% in the experiment on SF-539 CNS. For the same molecule, the growth in the experiment on UACC-257 melanoma is 71%; in the experiment with M14 melanoma, 36.6%.
As to `CC1=C(C(=O)Nc2ccccc2)C(c2ccc3ccccc3c2)n2c(nc3ccccc32)N1` (stereo not given), the growth in the experiment with NCI-H23 lung is 73.3%; in the experiment with NCI-H226 lung, 84%; with NCI-H322M lung it was 66.3%; in the experiment with HOP-62 NSCLC, 113%; with NCI-H460 lung it was -45.5% (active); in the experiment on HOP-92 NSCLC it was 64.2%. Besides, the growth is 63% in the experiment on NCI-H522 lung; 8.83% (active) in the experiment with A549/ATCC NSCLC; 10.6% in the experiment on 786-0 renal; 112% with COLO 205 colon; 46.2% in the experiment with DU-145 prostate; 43.8% with K-562 leukemia. For the same molecule, the growth with MALME-3M melanoma was 72.5%; in the experiment with MDA-MB-231 breast, 5.61% (active); in the experiment on RXF 393 renal it was 53.3%; in the experiment with SF-268 CNS it was 72.5%; in the experiment with SF-295 CNS, 37%; in the experiment on SF-539 CNS, 81.8%. Moreover, the growth is 81.1% in the experiment with UACC-257 melanoma and 66.6% in the experiment with M14 melanoma.
For the molecule `N#CC1=C(c2cccs2)Nc2c(c(-c3ccccc3)nn2-c2ccccc2)C12C(=O)Nc1ccc(Cl)cc12` (stereo not given), the growth was 23.8% in the experiment on NCI-H23 lung; 51.6% in the experiment on NCI-H226 lung; 47.1% in the experiment with NCI-H322M lung; 28.8% in the experiment on HOP-62 NSCLC; 6.17% (active) with NCI-H460 lung; -8.79% (active) in the experiment with HOP-92 NSCLC. For the same molecule, the growth in the experiment on NCI-H522 lung was 3.38% (active); in the experiment with A549/ATCC NSCLC it was 24.4%; in the experiment with 786-0 renal it was 22.3%; in the experiment on COLO 205 colon, -29.2% (active); with DU-145 prostate it was 50.5%; with K-562 leukemia it was 11.1%. Further, the growth was 76.3% in the experiment on MALME-3M melanoma; 21.5% with MDA-MB-231 breast; -11.4% (active) in the experiment on RXF 393 renal; 23.2% in the experiment on SF-268 CNS; 12.9% with SF-295 CNS; 20.5% in the experiment with SF-539 CNS. For the same molecule, the growth with UACC-257 melanoma was 63.5%; with M14 melanoma, 16.5%.
For `COc1ccc2nc(NC(=O)c3ccc(N(C)C)cc3)sc2c1`, the growth with NCI-H23 lung is 66.2%; in the experiment on NCI-H226 lung, 56.9%; with NCI-H322M lung, 64.7%; in the experiment with HOP-62 NSCLC it was 92%; in the experiment with NCI-H460 lung, 65.9%; in the experiment with HOP-92 NSCLC it was 112%. Besides, the growth in the experiment on NCI-H522 lung was 67.7%; in the experiment with A549/ATCC NSCLC, 54.9%; in the experiment with 786-0 renal, 85%; with COLO 205 colon, 89.5%; in the experiment with DU-145 prostate, 83.4%; with K-562 leukemia, 60.2%. The growth with MALME-3M melanoma was 72.7%; with MDA-MB-231 breast, 92.7%; with RXF 393 renal, 110%; in the experiment with SF-268 CNS, 90.2%; in the experiment with SF-295 CNS, 59%; with SF-539 CNS, 90%. The growth with UACC-257 melanoma was 80.6%; in the experiment with M14 melanoma, 87.4%.
